Six1-Eya2 inh = qHTS Assay for Inhibitors of the Six1/Eya2 Interaction; AlphaScreen GST-Six1/His-Eya2 binding, biochemical; active compounds read low; 360,000 compounds, 0.56% hits; activity change, % (test concentration not listed); in the data active = activity change below about -65%; inconclusive = mostly about -30% to -63%
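GST-Six1 + His-Eya2 (5X stock: 250/500 nM); Tris pH 8.0, 300 mM NaCl, 0.05% BSA, 0.02% Tween 20; GSH donor/Ni acceptor beads; 1 h 37 °C dark; AlphaScreen readout.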
G9a block = qHTS Assay for Inhibitors of Histone Lysine Methyltransferase G9a. Histone-lysine N-methyltransferase EHMT2 (Homo sapiens), Q96KQ7. G9a H3K9 monomethylation, AlphaScreen, 2 h. Potency, µM (doses to about 102 µM), usual class: inhibitors. 350,000 compounds, 8.8% hits; also: nearly all actives have a fitted effect of over 75% in size
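Enzyme 20 nM + cpd, 15 min RT; add b-H3K9 pep 500 nM / SAM 20 uM; 2 h RT; anti-H3K9me1 Ab 0.5 ug/mL + SA donor / anti-rabbit acceptor beads 20 ug/mL each, 10 min; AlphaScreen read.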
BAZ2B inh = qHTS Assay for Inhibitors of BAZ2B | AlphaScreen BAZ2B-H3K14Ac peptide displacement | Potency, µM (top dose mostly 114 µM), usual class: inhibitors | 360,000 compounds, 4.4% hits | AID 504333, 2011; also: nearly all actives have a fitted effect of over 60% in size
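Protein-peptide AlphaScreen: BAZ2B 50 nM, b-H3K14Ac 50 nM, 1x PBS pH 7.4 + 0.01% Tween-20. Preincubation 30 min RT; cpd 30 min RT (top 110 uM); beads 20 min RT, light-protected.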
JMJD2A Tudor inh = qHTS Assay for Inhibitors of JMJD2A-Tudor Domain; AlphaScreen JMJD2A-Tudor / H3K4me3 peptide binding; Lysine-specific demethylase 4A (Homo sapiens), O75164; 390,000 compounds, 4.4% hits; Potency, µM (doses to about 114 µM), usual class: inhibitors; AID 504339, 2011; also: nearly all actives have a fitted effect of over 50% in size
Target sequence (O75164 whole entry, looked up, the tested form may be a part): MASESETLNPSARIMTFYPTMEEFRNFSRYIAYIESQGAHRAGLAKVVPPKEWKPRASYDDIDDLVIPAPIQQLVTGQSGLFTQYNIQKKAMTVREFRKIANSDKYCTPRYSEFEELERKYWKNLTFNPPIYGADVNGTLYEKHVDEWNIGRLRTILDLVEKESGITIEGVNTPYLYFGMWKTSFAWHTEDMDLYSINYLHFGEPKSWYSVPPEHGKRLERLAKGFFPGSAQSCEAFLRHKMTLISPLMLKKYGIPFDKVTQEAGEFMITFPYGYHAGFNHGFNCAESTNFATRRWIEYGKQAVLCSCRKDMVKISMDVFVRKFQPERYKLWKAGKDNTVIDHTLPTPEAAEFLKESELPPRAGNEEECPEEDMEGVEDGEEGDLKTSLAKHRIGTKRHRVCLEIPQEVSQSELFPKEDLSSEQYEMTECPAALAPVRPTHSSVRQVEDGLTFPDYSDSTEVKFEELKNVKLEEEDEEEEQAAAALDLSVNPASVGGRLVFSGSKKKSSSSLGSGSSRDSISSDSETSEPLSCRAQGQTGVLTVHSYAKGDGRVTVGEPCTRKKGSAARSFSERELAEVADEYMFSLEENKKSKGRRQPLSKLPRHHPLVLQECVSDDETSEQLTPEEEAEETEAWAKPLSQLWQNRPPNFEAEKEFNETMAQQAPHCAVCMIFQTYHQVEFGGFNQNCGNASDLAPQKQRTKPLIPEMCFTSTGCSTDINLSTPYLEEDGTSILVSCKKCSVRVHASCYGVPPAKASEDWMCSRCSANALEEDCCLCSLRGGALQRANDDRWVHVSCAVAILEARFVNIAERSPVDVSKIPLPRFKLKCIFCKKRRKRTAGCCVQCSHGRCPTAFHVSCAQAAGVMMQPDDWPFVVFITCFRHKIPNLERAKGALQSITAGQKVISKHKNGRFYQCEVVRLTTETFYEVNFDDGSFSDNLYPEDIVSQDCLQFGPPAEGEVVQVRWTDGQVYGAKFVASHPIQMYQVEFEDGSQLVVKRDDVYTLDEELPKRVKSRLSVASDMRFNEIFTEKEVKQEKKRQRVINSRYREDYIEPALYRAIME
HP1b binding inh = HTS for Inhibitors of HP1-beta Chromodomain Interactions with Methylated Histone Tails. Chromobox protein homolog 1 (Homo sapiens), P83916. AlphaScreen HP1-beta / biotin-H3K9me3 peptide binding. Potency, µM (top dose mostly 114 µM), usual class: inhibitors. 390,000 compounds, 0.56% hits. AID 540317, 2011; also: nearly all actives have a fitted effect of over 70% in size
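HP1-beta protein (50 nM final) preincubated 30 min at room temperature with biotinylated H3(1-18)K9me3 peptide (50 nM) in PBS pH 7.4, 0.01% Tween-20, then compound added for 30 min. AlphaScreen streptavidin donor/nickel chelate acceptor beads (10 ug/mL final), 30 min dark, luminescence read.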
CtBP-E1A inh = qHTS Assay for Inhibitors of the CtBP/E1A Interaction; AlphaScreen GST-E1A/His-CtBP binding, 1536-well; active compounds read low; activity change, % (no concentration beside the values); 340,000 compounds, 0.49% hits; in the data active = activity change below about -65%; inconclusive = mostly about -30% to -63%
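In 5 uL wells, 23 nL compound meets equimolar GST-E1A and His-CtBP (5X stock 125 nM each) for 2 h, 37 °C. Beads (5X, 50 ug/mL) then 1 h, 37 °C, dark.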
Numbers stand for hits; - = inactive; ? = inconclusive; . = not tested or not shown; [ ] = dose if it differs, or a comment. The list is not random: actives were taken first. Their share in the collection is about 10%. Unless noted, calls follow the shape of the dose curve; as a rule, active = well fitted inhibition curve with a large enough effect; inconclusive = small, poorly fitted or top-dose-only effect; inactive = no such curve, though single readings can be large or run the other way.

SMILES | Six1-Eya2 inh | G9a block | BAZ2B inh | JMJD2A Tudor inh | HP1b binding inh | CtBP-E1A inh
Cc1cc(=O)[nH]c(N/N=C/c2ccccc2Cl)n1 | - | 40µM | - | 79µM | - | .
O=C(O)CCCN1C(=O)C(=O)/C(=C(/O)c2ccc(Cl)cc2)C1c1ccccc1 (stereo unspecified) | - | ? | - | ? | - | -
COc1ccc(CNC(=O)CSc2ncc3c(n2)-c2cc(Cl)ccc2N(Cc2ccccc2)S3(=O)=O)cc1OC | . | - | - | - | - | .
CCOc1ccc(NC(=O)CN2C(=O)NC3(CCCCCC3)C2=O)cc1 | - | . | . | - | - | -
Cc1ccc(-c2nc3ccccc3nc2NN)cc1 | - | 35µM | - | - | - | -
O=C(c1cccc(-c2ccccc2)c1)N1CC[C@@H](N2CCC(O)CC2)[C@H](O)C1 | - | - | - | - | - | -
CCc1ccc(Nc2n[n+](-c3ccccc3)c(-c3ccc(N(CC)CC)cc3)s2)cc1 | - | 13µM | 40µM | 40µM | ? | -
Cc1cc2nc(-c3cccc(NC(=O)C(C)C)c3C)oc2cc1C | . | ? | - | - | - | .
COc1ccccc1OCC(=O)NCC1CCCN(Cc2cnn(C)c2C)C1 (stereo unspecified) | - | . | - | - | - | -
O=C(NC1CCCc2c1cnn2-c1ccccc1F)c1ccccc1N1CCOCC1 (stereo unspecified) | - | . | - | - | - | -
CCOc1ccc(C(c2c(O)cc(C)n(Cc3ccco3)c2=O)N2CCCCC2)cc1 (stereo unspecified) | . | ? | - | - | - | .
CN(C)c1nc(-c2ccccc2C(F)(F)F)nc2ccccc12 | . | -[0.501 µM] | . | . | . | .
NC(=O)C1CCCN(Cc2ccc(Cl)cc2)C1 (stereo unspecified) | - | 3.5µM | 79µM | 3.2µM | - | -
O=c1c(CCc2ccccc2)nc2cnc(N3CCOCC3)nc2n1-c1ccccc1 | . | -[0.501 µM] | . | . | . | .
CN(C)S(=O)(=O)N(CC(=O)NCCSCc1ccccc1Cl)c1ccccc1 | . | - | - | - | - | .
COc1ccc(CC(=O)OCN2C(=O)c3ccccc3C2=O)cc1 | - | - | - | - | - | -
Cc1ccc2c(c1)cc1c(=O)n(CC(=O)NC(C)CCc3ccccc3)nc(C)n12 (stereo unspecified) | . | - | - | - | - | .
CCc1ccc(S(=O)(=O)Nc2cccc(-c3ccc(N4CCCCC4)nn3)c2)s1 | . | - | ? | - | - | .
CCn1c(SCC(=O)N/N=C/C=C/c2ccco2)nnc1-c1ccc(OC)cc1 | - | 35.5µM | ? | - | - | -
COc1ccc(N2CCN(C(=O)Cc3ccc(S(=O)(=O)N4CCOCC4)s3)CC2)cc1 | - | 45µM | 40µM | 45µM | 50µM | -
Cn1c(CCc2ccccc2)n[nH]c1=S | - | ? | - | 28µM | - | -
COC(=O)c1cc(-c2cccs2)nn1-c1ccccc1 | - | - | - | - | - | -
COC(=O)c1cc(CN2C(=O)c3ccccc3C2=O)c(O)c([N+](=O)[O-])c1 | - | - | 56.2µM | - | - | -
Cc1cc(C)c2cc(CN(CCO)Cc3nnnn3Cc3ccccc3)c(=O)[nH]c2c1 | - | 40µM | - | - | - | -
CN(C)c1ccc(CNC(=O)CCCN2C(=O)CCn3nc(-c4cccn4C)cc32)cc1 | . | ? | 40µM | ? | - | .
SMILES | Six1-Eya2 inh | G9a block | BAZ2B inh | JMJD2A Tudor inh | HP1b binding inh | CtBP-E1A inh
Nc1ccc(C2=Nc3cccc4cccc(c34)N2)cc1 | - | ? | 50.1µM | - | - | .
COc1ccc(S(=O)(=O)N2CCCN(CC(=O)Nc3ccc(OC)c(Cl)c3)CC2)cc1 | - | 45µM | - | - | - | -
Nc1nc(COC(=O)C2CC(=O)N(Cc3ccccc3)C2)nc(Nc2ccccc2)n1 (stereo unspecified) | - | -[12.7 µM] | - | - | - | -
CCOc1cc(/C=C2\SC(=N)N(c3nonc3N)C2=O)ccc1OCC(N)=O | - | 44.7µM | ? | ? | - | -
Cc1cc(S(=O)(=O)N2CCCC(N(C)CCc3ccccn3)C2)c(C)s1 (stereo unspecified) | . | 50.1µM | - | . | . | .
CC1CN(c2oc(COc3ccc(Cl)cc3Cl)nc2C#N)CC(C)O1 (stereo unspecified) | ? | ? | 35µM | ? | - | ?
CC(=O)N1CCN(c2ccc(NC(=O)c3ccc([N+](=O)[O-])cc3)cc2)CC1 | - | - | - | - | - | -
COc1ccc(Cn2c(CCC(=O)Nc3cccc(Cl)c3)nc3cccnc32)cc1 | . | - | - | - | - | .
O=C1O[C@@H](c2ccccc2)C[C@@H](O)[C@H](O)CCc2ccccc21 | - | . | . | . | . | -
O=C(CN1CCOCC1)N/N=C/c1ccco1 | - | - | - | - | - | -
CC(=NNC(=O)c1cccc(S(=O)(=O)N2CCOCC2)c1)c1ccccc1 | - | . | . | - | - | -
CCOC(=O)c1c(NC(=O)c2ccc(Cl)s2)sc(C)c1C | - | - | - | - | - | -
COc1ccc(-c2nc(C#N)c(N3CCCCCC3)o2)cc1 | - | ? | 28µM | ? | - | -
O=[N+]([O-])c1cccc(/C=N/n2c(-c3cccnc3)n[nH]c2=S)c1 | - | 1.78µM | - | 3.98µM | ? | -
COc1ccc(N2CCN(CC(O)COc3cc(C)cc(C)c3)CC2)cc1 (stereo unspecified) | - | 39.8µM | 39.8µM | ? | - | -
CCn1cc(C2=NC(CC(C)C)CO2)c2ccccc21 (stereo unspecified) | - | - | - | - | - | -
CC(/C=C1\SC(=S)N(NS(=O)(=O)c2ccccc2)C1=O)=C\c1ccccc1 | - | 15.8µM | 44.7µM | ? | - | -
CCn1c(SCC(=O)N(C)C2CCS(=O)(=O)C2)nnc1-c1ccccc1 (stereo unspecified) | - | ? | - | - | - | -
COc1ccc(/C=N/Nc2cc(C)nc3ccc(OC)cc23)c(OC)c1 | - | 45µM | - | ? | - | -
Cc1ccccc1NC(=O)c1c(NC(=O)c2ccncc2)sc2c1CCC(C(C)(C)C)C2 (stereo unspecified) | . | 18µM | - | ? | - | .
Cc1ccc(CNC(=O)CSCc2ccccc2C)cc1 | . | - | - | - | - | .
Cc1cccc(CNC(=O)Cc2ccc(NC(=O)N3CCCCc4ccccc43)cc2)c1 | . | - | - | - | - | .
Cc1ccccc1C(=O)NC(=S)Nc1ccccc1C(=O)O | - | 20µM | - | - | - | -

Screening results: PubChem, National Center for Advancing Translational Sciences (NCATS)
